High-throughput results as filed in PubChem BioAssay.
Pf apPOL inh – Pf-apPOL DNA polymerase inhibition; hit rate 0.25% among 210,000; Recombinant Pf-apPOL, molecular beacon fluorescence, 1.5 h; inhibition, % at 10 µM
mHTT CaM bind – mHTT-calmodulin interaction abrogation; AlphaScreen His-mHTT/GST-CaM binding, luminescence; inhibition, % at 15 µM; hit rate 3.6% among 190,000; AID 1671202;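 further: 0% = both proteins with DMSO and 100% = one protein alone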
Starred values were filed as active, the others as inactive; / = no result given. This is a sample that favours compounds with a hit; in the whole collection about 3.5% have one here. No stated cut-off is given here; in the data, active means inhibition above about 50%; inactive means the rest.

SMILES | Pf apPOL inh | mHTT CaM bind
COc1ccc(C(=O)CC(=O)c2ccccc2)cc1 | 4 | 42
CCc1ccc(N2CC34C=CC(O3)C(C(=O)OC)C4C2=O)cc1 (stereo unspecified) | -1 | 4
COc1ccc(Cl)cc1Nc1nc(-c2ccccn2)cs1 | 0 | 56*
CCN1C(=O)c2cccnc2Sc2cc(NC(=O)Cc3ccc(C)cc3)ccc21 | -17 | 15
CC1CCN(CC2CCN(S(=O)(=O)c3ccc4[nH]c(=O)oc4c3)CC2)CC1 | -2 | 4
O=C1C(Nc2ccc(F)c(F)c2)=C(N2CCOCC2)C(=O)c2ccccc21 | -10 | 32
COc1ccc(/C=C2/SC(c3ccccc3)=NC2=O)cc1 | -4 | 44
CCOC(=O)c1ccccc1NC(=O)N1CCC2(CC1)Nc1cc(F)ccc1-n1cccc12 | -3 | 50*
Cc1ccc(S(=O)(=O)N2CCSC2c2ccccc2Cl)c(C)c1 (stereo unspecified) | -4 | -55
COCCCNC(=O)N1CCc2cn(CCOC)c3cccc(c23)C1 | -1 | 4
CCCCNC(=O)CCC1N=C2c3ccccc3N=C(SCc3ccc([N+](=O)[O-])cc3)N2C1=O (stereo unspecified) | -2 | 3
COc1ccc(C(=O)Nc2ccc(-c3nc4ccccc4s3)c(O)c2)cc1OC | 3 | -1
CCCNC(=O)c1cccc2c1CCN2C(C)=O | 1 | -7
CC1C(=O)N(Cc2cn(Cc3ccco3)nn2)CCS(=O)(=O)N1Cc1ccc(-c2ccccc2Cl)cc1 (stereo unspecified) | -3 | 77*
O=C(c1csc(COc2cccc(Cl)c2)n1)N1CCCC1 | -7 | 0
Cc1ccc(-c2cc(O)cc3sc(=O)oc23)cc1C | 8 | 79*
Fc1cccc2c1N[C@@H](c1c3ccccc3cc3ccccc13)[C@H]1CC=C[C@@H]21 | / | -6
O=C(Nc1c2c(nn1-c1ccccc1)CSC2)c1ccco1 | -12 | 77*
CN(C)c1ccc(-c2nc3n(n2)C(c2ccc(Cl)cc2)C2=C(CCCC2=O)N3)cc1 (stereo unspecified) | -2 | 45
COc1ccc(NC(=O)c2c(C)sc3c(C)c(C)[nH]c23)cc1 | 26 | 54*
COc1cccc(CN2CCc3nc(N4CCCC4)ncc3C2)c1OC | 4 | 88*
O=C1NN(c2ccc(Cl)c(Cl)c2)C(=O)/C1=C/c1cc2c(cc1[N+](=O)[O-])OCO2 | -3 | 75*
O=C(NC(Nc1ccc(Cl)c(Cl)c1)C(=O)c1ccccc1)c1cccs1 (stereo unspecified) | -7 | 90*
O=C(OCC1OC(O)C(O)(COC(=O)c2cc(O)c(O)c(O)c2)C1O)c1cc(O)c(O)c(O)c1 (stereo unspecified) | 64* | /
CCCC12CN(C(C)=O)CC(C)(CN(C(C)=O)C1)C2=O | -5 | -1
SMILES | Pf apPOL inh | mHTT CaM bind
CCOc1cc(/C=C/c2ccc3cccc(O)c3n2)ccc1O | -7 | 48
Cc1nn(C(CC(=O)O)C(=O)O)c(C)c1I (stereo unspecified) | -3 | -2
COc1cccc(N2CCN(C(=O)c3cnn4c3NC(c3ccco3)CC4C(F)(F)F)CC2)c1 (stereo unspecified) | 0 | 30
COCCN=C1Nc2ccccc2NC12CCCN(C(=O)c1ccc(C)nc1)C2 (stereo unspecified) | -5 | 2
O=C(Nc1ccc2[nH]c(=O)nc(-c3ccccc3)c2c1)C(F)(F)F | -2 | 14
Cn1nc(C(=O)N2CCc3[nH]nc(-c4ccccc4)c3C2)c2ccccc21 | -6 | 87*
Cc1ccc(Cn2cc(CCC(=O)NCc3ccccn3)c3ccccc32)cc1 | -18 | 78*
Cc1ccc2c(Nc3ccc(F)c(C)c3)c(-c3nc(C)no3)cnc2n1 | 0 | 42
C=CCn1c(C(=O)NC2CC2)cc2sc(Br)cc21 | -5 | -1
O=C(c1cc(C(F)(F)F)cc(C(F)(F)F)c1)c1ccccc1C(=O)N1CCOCC1 | -2 | /
O=C(c1cccc(F)c1)N(CCCn1ccnc1)c1nc2c(F)cccc2s1 | -7 | 26
COc1ccc(CNCCC2(c3ccccc3)CCOC(C(C)C)C2)cc1 (stereo unspecified) | -9 | 10
COc1cc(Cl)c(NS(=O)(=O)c2cc(Br)c(Br)s2)c(OC)c1 | -9 | /
Cc1nc2ncccn2c1-c1csc(NCc2ccccc2)n1 | -2 | 7
O=C(Cc1csc(NC(=O)c2cnccn2)n1)NCCc1c[nH]c2ccccc12 | -24 | 53*
CCOc1ccccc1/C=C1\C(=O)Nc2ccc(F)cc21 | -7 | 96*
O=C(Cn1nc(N2CCCCCC2)c2ccccc2c1=O)NCc1ccc(F)cc1 | 0 | 1
O=C(NCc1ccc(F)cc1)N1CC2CCCN2c2ccccc21 (stereo unspecified) | -4 | 77*
Cc1ccc(Br)cc1N1CCC(C(=O)NCC2CCCO2)C1=O (stereo unspecified) | 0 | 10
NCCNc1ccc([N+](=O)[O-])cc1C(=O)Nc1cccc(Cl)c1 | 12 | 28
COc1ccccc1C(=O)N1CCN(c2ccc([N+](=O)[O-])c(N3CCCCC3)c2)CC1 | -8 | 53*
Cc1ccc2[nH]c3c(c2c1)CCCC3NCCCN(C)C (stereo unspecified) | -1 | 36
O=C1c2cccnc2C(=O)N1c1ccc(Oc2ccc(N3C(=O)c4cccnc4C3=O)cc2)cc1 | -3 | 99*
Cc1cccc(N2C(=O)CSC2c2cc3c(cc2[N+](=O)[O-])OCO3)c1 (stereo unspecified) | -6 | 17
CC(=O)n1c2ccccc2c2cc(Br)ccc21 | 2 | -13
SMILES | Pf apPOL inh | mHTT CaM bind
Cc1ccc(C)c(Cc2c(C)nc3c(C(=O)NCCc4ccccc4)cnn3c2C)c1 | -3 | 66*
CCc1nnc(NS(=O)(=O)c2ccc(N/C=C/C(=O)c3cccc(OC)c3)cc2)s1 | 2 | 7
Cn1c(C(=O)N2CCCCC2)cc2c1CCN(Cc1cccc(F)c1)C2 | -6 | 33
O=C(Cc1ccc(F)cc1)Nc1nnc(C2=COCCO2)o1 | -3 | 51*
O=C1N=C(N2CCCC2)S/C1=C/c1ccc(Br)cc1 | -4 | 1
CC12COC3(C(=O)N4CCCCCC4)CC1CCC32C (stereo unspecified) | 2 | -14
COC(=O)c1ccc(Oc2c(C)oc3c4c(ccc3c2=O)OCN(Cc2ccccn2)C4)cc1 | -36 | 100*
CC(C)(C)c1ccc(C(=O)ON=C(N)CS(=O)(=O)C(C)(C)C)cc1 | 1 | /
O=C(c1cc2cn(C3CC3)cc2s1)N1CCN(Cc2ccc3c(c2)OCO3)CC1 | -3 | 63*
Cc1cccc(-c2nc(C3CCN(C(=O)c4ccccc4C(F)(F)F)CC3)no2)c1 | -2 | -2
COc1ccc(CNC(=O)C2CCN(c3cncnc3N(C)C)CC2)cc1 | -1 | 0
Cc1cn(CC(C)C)c(=O)n(CC(C)C)c1=O | -2 | -2
COc1ccc(C)cc1N1CCN(C(=O)c2cccc(C)c2)C(C)C1=O (stereo unspecified) | -4 | -5
CC(C)(C)NC(=O)c1nn2c(c1Cl)NC(c1ccccc1)CC2C(F)(F)F (stereo unspecified) | 2 | 11
C=CCSc1nc2c(c(-c3ccc(C)o3)c1C#N)CCCC2 | -24 | -24
Cc1ccccc1NC(=O)c1ccc(F)c(S(=O)(=O)NC2CCCCCC2)c1 | -2 | 12
COc1cc(C2=N/C(=C\C=C\c3ccccc3)C(=O)O2)cc(OC)c1OC | 1 | 61*
